# The list is not random: actives were taken first. Their share in the collection is about 21%.
# Pf growth 96h – inhibits malaria parasite growth, 96 h. P. falciparum luciferase reporter growth, 96 h. Potency, µM (highest dose often 28.7 µM), inactives show at the top dose activity change, negative = inhibition, usual class: inhibitors. hit rate 6.9% among 320,000; also: potency is read from the fitted curve at half-maximal effect; % is scaled to controls: 0 for no effect and ±100 for the full control effect
#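 Compounds incubated with erythrocytes infected by luciferase-expressing P. falciparum (2% hematocrit, 0.05% parasitemia final) for 96 hours, 37 C in 5% CO2. Growth inhibition scored as decreased luciferase luminescence.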
# Pf growth 48h – P. falciparum growth inhibition at 48 hours (one generation) | P. falciparum luciferase growth in erythrocytes, 48 h | Potency, µM (top dose mostly 28.7 µM), for inactives: at the top dose activity change, negative = inhibition, usual class: inhibitors | hit rate 5.9% among 310,000; also: potency is read from the fitted curve at half-maximal effect; % is scaled to controls: 0 for no effect and ±100 for the full control effect
#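 Luciferase-expressing P. falciparum in infected erythrocytes (2% hematocrit, 0.1% parasitemia final) in RPMI 1640/0.5% Albumax were exposed to compound for 48 hours at 37 C, 5% CO2; growth read as luminescence.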
# Shiga toxin inh – blocks Shiga toxin action in Vero cells; Vero cells, Shiga toxin protein synthesis inhibition reporter; inhibition, % at 38.7 µM; hit rate 9.2% among 290,000; in the data active = inhibition mostly above about 28%, no sharp cut-off; inactive = mostly below about 43%; also: 0% is about no effect
# HCMV antiviral – blocks human cytomegalovirus replication; HFF cells, HCMV-luciferase reporter, 72 h; stronger effect = lower value; activity change, negative = inhibition, % at 57.5 µM; hit rate 4.5% among 410,000; in the data active = activity change below about -60%; inconclusive = no clear call, values can overlap the other calls; inactive = above about -39%; also: % is scaled to controls: 0 for no effect and ±100 for the full control effect
#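 HFF cells seeded 16 h at 37C, treated with compounds, infected with luciferase-reporter HCMV at MOI 1 PFU/cell; luciferase read at 72 h post infection, normalized to buffer-only and Salinomycin controls.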
# Cycloheximide cs – affects cycloheximide protein synthesis inhibition readout, counter-screen | cell reporter, cycloheximide protein synthesis inhibition counterscreen | max response, % | hit rate 12% among 300,000 | AID 2314; in the data active = max response mostly above about 13%, no sharp cut-off; inactive = mostly below about 14%; also: read at 38.3 µM for the half of the compounds with a filed dose; 0% is about no effect
# HCV inhibitor – HCV inhibition | Huh7.5.1 HCVcc-Cre infection, luciferase reporter, 44 h | hit rate 3.4% among 340,000 | Potency, µM (highest dose often 41.8 µM), without a hit: at the highest dose activity change, negative = inhibition, usual class: inhibitors | AID 651820; also: potency is read from the fitted curve at half-maximal effect; % is scaled to controls: 0 for no effect and ±100 for the full control effect
#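 After 44 h co-culture of compound, cells and HCVcc-Cre (~0.5 moi), substrate is added for 15 min at room temperature and luciferase measured over 15 sec. Cells were seeded at 1,000/well and pre-cultured 4 h.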
# * marks the source's active call; other numbers are inactive results; i = inactive; u = inconclusive; x = no result shown; [ ] = dose if it differs, or a comment. Unless noted, calls follow the shape of the dose curve; as a rule, active = well fitted inhibition curve with a large enough effect; inconclusive = small, poorly fitted or top-dose-only effect, or another doubt; inactive = no such curve, though single readings can be large or run the other way.
SMILES,Pf growth 96h,Pf growth 48h,Shiga toxin inh,HCMV antiviral,Cycloheximide cs,HCV inhibitor
CCc1nonc1NC(=O)c1oc2ccc(F)cc2c1C,u,3%,31,-24,18*,20%
CC(=O)Nc1ccc(N/C=C/C(=O)C(C)(C)C)cc1,x,10%,39*,-1,18*,7%
O=C(CSc1nnc(-c2cccnc2)n1Cc1ccco1)Nc1nc(-c2ccc(F)cc2)cs1,x,21%,8,-74*,-2,25µM*
CN(Cc1ccon1)C(=O)CCc1nnc(Cc2ccc(-c3ccccc3)cc2)o1,17%,-2%,37*,16,24*,-26%
CCOc1ccc(Nc2nc(NCC3CCCO3)c3ccccc3n2)cc1 (stereo not given),-19%,1.2µM*,17,-31,14,u
CCOC(=O)N/N=C/c1c(C)nn(-c2ccccc2Cl)c1Cl,10µM*,u,33,37,27*,u
Cc1occc1C(=O)N/N=C/c1c(O)ccc2ccccc12,0%,2.6µM*,90*,-101*,36*,u
O=C(N/N=C/c1coc2ccccc2c1=O)c1ccccc1,45%,41%,-3,-32,1,2%
Cc1ccc2c(C)c(C(=O)NCCN3CCCC(O)C3)oc2c1C (stereo not given),24%,-8%,4,0,10,4%
Cc1onc(-c2ccccc2Cl)c1C(=O)N1CCc2ccccc2C1,u,u,-5,2,-2,-20%
Cc1ccn2c(c1)nc(=O)c1cc(S(=O)(=O)N3CCCCC3)c(Cl)cc12,x,x,x,1,x,x
COC(=O)c1ccc(CNC(=O)COC(=O)COc2ccc(OC)cc2)cc1,133%,-7%,19,-23,-6,11%
Cc1ccc(S(=O)(=O)Nc2nc(-c3ccc(F)cc3)cs2)cc1,69%,55%,0,17,13*,6%
Cc1ccsc1/C=N/N1CCN(Cc2ccccc2)CC1,7%,50%,38*,-31,24*,13%
Cn1c(SCC(=O)Nc2cccc(F)c2)nc2c(c1=O)SCC2,2.6µM*,u,21,u,1,u
COc1ccc(OCc2cc(C(=O)N3CCN(C4CCCC4)CC3)no2)c(Cl)c1,u,-8%,77*,44,42*,u
COc1ccc(-c2nc(-c3ccncc3)no2)c(OC)c1,3%,68%,110*,30,61*,-11%
CO/N=C(\C(=O)N[C@@H]1C(=O)N2C(C(=O)[O-])=C(C[n+]3cccc4c3CCC4)CS[C@H]12)c1csc(N)n1,-24%,-18%,x,x,x,x
O=C(O)c1cc2ccccc2c(Cc2c(O)c(C(=O)O)cc3ccccc23)c1O,x,x,x,26,x,x
COc1cccc(CN2CCNC(=O)C2CC(=O)NCCN2CCCCC2=O)c1 (stereo not given),10µM*,10%,-6,5,1,10%
COc1cccc(OCC(O)CNC(C)c2ccccc2)c1 (stereo not given),u,-29%,-6,16,-9,u
CCc1ccc(Cc2cnc(NC(=O)c3ccc4c(c3)CC(c3ccccc3)OC4=O)s2)cc1 (stereo not given),x,x,x,-7,x,x
C(=N\Nc1nc2ccccc2s1)/c1ccco1,26%,111%,45*,11,44*,-5%
O=C(NCc1ccccc1)C1Cc2c(-c3cccc(F)c3)ccnc2O1 (stereo not given),x,x,x,-69*,x,x
C/C(CC(=O)Nc1cc(C)ccn1)=N\NC(=O)c1ccncc1,1%,8%,20,-27,8.6*,-4%
SMILES,Pf growth 96h,Pf growth 48h,Shiga toxin inh,HCMV antiviral,Cycloheximide cs,HCV inhibitor
CC(C)n1cnc2cc(NCc3ccccn3)ccc21,x,149%,70*,38,72*,13%
Cc1nn(Cc2ccccc2)c(C)c1NC(=O)c1cc2nc(-c3ccco3)cc(C(F)(F)F)n2n1,-10%[5.75 µM],12µM*,-4,4,6,u
COC(COC(N)=O)C1=C(N2CC2)C(=O)C(C)=C(N2CC2)C1=O (stereo not given),x,x,x,-5,x,0.56µM*
COc1ccc(-n2c(Cc3cccn3C)nnc2SCC(=O)NCc2ccc(F)cc2)cc1,-6%,8.3µM*,17,-14,4,-3%
CC(=O)Nc1c(-c2ccc3ccccc3c2)nc2ccccn12,149%,-12%[0.00184 µM],104*,175,21*,2%
Cc1ccc(C)c(NC(=S)N(CCc2nc3cc(C)c(C)cc3[nH]2)Cc2cccnc2)c1,-10%,u,10,0,-1,24%
CCn1c(SCc2ccc(OC)c(F)c2)nc2ccccc2c1=O,6%,u,2,-17,2,-24%
c1ccc(-c2nc(C3CCCCC3)no2)cc1,65%,45%,45*,-6,28*,1%
O=C(COc1ccccc1)Nc1ncn[nH]1,102%,40%,46*,-40,21*,11%
CCc1cccc(N=c2c([N+](=O)[O-])nn(-c3ccc4c(c3)OCCO4)n2O)c1,50%,46%,71*,-67*,11,10µM*
COc1ccc(C(=O)NC(=S)N2CCOCC2)cc1OC,39%,16%,-5,25,1,6%
O=c1sc(Nc2ccccc2)nc2ccsc12,u,x,92*,41,80*,-27%
Nc1nc(SCc2ccccn2)c2ncn(C3OC(CO)C(O)C3O)c2n1 (stereo not given),x,x,x,7,x,3%
COc1ccc(C2CC(=O)c3cc(-c4nc(-c5cccc([N+](=O)[O-])c5)cs4)c(=O)n(-c4ccccc4N)c3C2)cc1 (stereo not given),x,x,x,20,x,x
Cc1noc(C)c1C(=O)OCC(=O)c1c[nH]c2ccccc12,u,9.3µM*,103,17,17,-10%
Cc1ccc(-c2nc(N3CCN(c4ccccc4Cl)CC3)c3ccccc3n2)cc1,x,x,x,43,x,x
COc1cc(CNc2ccc3[nH]c(=O)[nH]c3c2)ccc1OCc1ccccc1,u,-5%,18,17,14,u
COc1ccc(NS(=O)(=O)c2ccc(N/N=C(\C)c3ccncc3)c([N+](=O)[O-])c2)cc1,-14%,u,-10,-67*,-5,4.5µM*
CC(C)Oc1ccc(C(CCN)C2CCCCC2)cc1 (stereo not given),u,u,-19,-99*,-7,u
COc1ccccc1CN1CC(C(=O)NCc2ccc(C)c(F)c2)CCC1=O (stereo not given),u,0%,13,-8,-2,6%
Oc1ccccc1Nc1nc(NCc2ccccc2)c2ccccc2n1,60%,0.33µM*,25,u,9,11µM*
O=C(c1ccc(S(=O)(=O)N2CCC(c3nc4ccccc4[nH]3)CC2)cc1)N1CCOCC1,u,u,-6,-14,1,x
COc1ccccc1N(C)S(=O)(=O)c1ccc(C(=O)NCC(C)C)cc1,x,-14%,38,21,4,-23%
C#CCNC(=O)c1ccc2sc([C@H]3C[C@H](O)[C@@H](CO)O3)nc2c1,x,x,x,3,x,x
Cc1ccnc(NC(=O)c2cccc(NC(=O)COc3ccccc3)c2)c1,6%,-5%,49,-36,16,-1%
